# From PubChem BioAssay AID1159580 (chemical genetic matrix, 2015)
# Among all 5,500 compounds or so, about 2,000 (36%) were called active. About 18% were inconclusive and are not listed. The list shows a part of the results. Unmarked numbers belong to inactive results. Rule as the data show it: active = normalized growth mostly below about 0.91 (no sharp cut-off); inconclusive = no clear call, values can overlap the other calls; inactive = mostly above about 0.92.
# Assay: chemical genetic growth profiling, strain panel (AID 1159580);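 also: tested at 20 µM; growth read once vehicle control cultures reached saturation at 30 °C; 1 = growth at the plate median or of vehicle wells; lower values mean less growth of the strain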
# Conditions: growth OD
compound,measurement,setting,value
O=C(/C=C/C=C/c1ccc2c(c1)OCO2)N1CCCCC1,normalized growth,"S. cerevisiae deletion strains, locus YJR075W, strain HOC1, hits give low values",0.9
same,normalized growth,"S. cerevisiae deletion strains, locus YKL009W, strain mrt4, hits give low values",0.886
same,normalized growth,"S. cerevisiae deletion strains, locus YKL068W, hits give low values",0.966
same,normalized growth,"S. cerevisiae deletion strains, locus YKL085W, strain MDH1 (second series), hits give low values",0.953
same,normalized growth,"S. cerevisiae deletion strains, locus YKL085W, strain MDH1, hits give low values",0.953
same,normalized growth,"S. cerevisiae deletion strains, locus YKL160W, strain elf1, hits give low values",0.919
same,normalized growth,"S. cerevisiae deletion strains, locus YKL190W, strain CNB1, hits give low values",0.974
same,normalized growth,"S. cerevisiae deletion strains, locus YKR001C, strain vps1, hits give low values",0.796 (active)
same,normalized growth,"S. cerevisiae deletion strains, locus YKR026C, strain gcn3, hits give low values",0.992
same,normalized growth,"S. cerevisiae deletion strains, locus YKR091W, strain srl3, hits give low values",0.977
same,normalized growth,"S. cerevisiae deletion strains, locus YLL001W, strain dnm1, hits give low values",0.935
same,normalized growth,"S. cerevisiae deletion strains, locus YLL026W, hits give low values",0.956
same,normalized growth,"S. cerevisiae deletion strains, locus YLL041C, strain sdh2, hits give low values",0.964
same,normalized growth,"S. cerevisiae deletion strains, locus YLR027C, strain aat2, hits give low values",0.945
same,normalized growth,"S. cerevisiae deletion strains, locus YLR039C, strain RIC1, hits give low values",0.72
same,normalized growth,"S. cerevisiae deletion strains, locus YLR058C, strain SHM2, hits give low values",0.968
same,normalized growth,"S. cerevisiae deletion strains, locus YLR102C, strain apc9, hits give low values",0.94
same,normalized growth,"S. cerevisiae deletion strains, locus YLR113W, strain HOG1, hits give low values",0.973
same,normalized growth,"S. cerevisiae deletion strains, locus YLR221C, strain rsa3, hits give low values",0.9 (active)
same,normalized growth,"S. cerevisiae deletion strains, locus YLR258W, strain gsy2, hits give low values",0.92
same,normalized growth,"S. cerevisiae deletion strains, locus YLR262C, strain YPT6 (second series), hits give low values",0.71 (active)
same,normalized growth,"S. cerevisiae deletion strains, locus YLR262C, strain YPT6, hits give low values",0.785
same,normalized growth,"S. cerevisiae deletion strains, locus YLR268W, strain sec22, hits give low values",0.807 (active)
same,normalized growth,"S. cerevisiae deletion strains, locus YLR320W, strain mms22, hits give low values",0.808 (active)
same,normalized growth,"S. cerevisiae deletion strains, locus YLR330W, strain CHS5, hits give low values",0.969
same,normalized growth,"S. cerevisiae deletion strains, locus YLR342W, strain FKS1 (second series), hits give low values",0.781 (active)
same,normalized growth,"S. cerevisiae deletion strains, locus YLR342W, strain FKS1, hits give low values",0.851 (active)
same,normalized growth,"S. cerevisiae deletion strains, locus YLR357W, strain rsc2, hits give low values",1.08
same,normalized growth,"S. cerevisiae deletion strains, locus YLR370C, strain arc18, hits give low values",0.952
same,normalized growth,"S. cerevisiae deletion strains, locus YLR371W, strain rom2, hits give low values",0.959
same,normalized growth,"S. cerevisiae deletion strains, locus YLR384C, strain iki3, hits give low values",0.976
same,normalized growth,"S. cerevisiae deletion strains, locus YLR418C, strain cdc73, hits give low values",0.701 (active)
same,normalized growth,"S. cerevisiae deletion strains, locus YML016C, strain PPZ1, hits give low values",0.961
same,normalized growth,"S. cerevisiae deletion strains, locus YML032C, strain rad52, hits give low values",0.914
same,normalized growth,"S. cerevisiae deletion strains, locus YML120C, strain ndi1, hits give low values",0.932
same,normalized growth,"S. cerevisiae deletion strains, locus YML124C, strain tub3, hits give low values",0.945
same,normalized growth,"S. cerevisiae deletion strains, locus YMR058W, strain fet3, hits give low values",0.93
same,normalized growth,"S. cerevisiae deletion strains, locus YMR078C, strain ctf18, hits give low values",0.932
same,normalized growth,"S. cerevisiae deletion strains, locus YMR125W, strain sto1, hits give low values",0.961
same,normalized growth,"S. cerevisiae deletion strains, locus YMR129W, hits give low values",0.959
same,normalized growth,"S. cerevisiae deletion strains, locus YMR205C, strain PFK2, hits give low values",0.892
same,normalized growth,"S. cerevisiae deletion strains, locus YMR223W, strain ubp8, hits give low values",0.91
same,normalized growth,"S. cerevisiae deletion strains, locus YMR231W, strain pep5, hits give low values",0.99
same,normalized growth,"S. cerevisiae deletion strains, locus YMR263W, strain SAP30, hits give low values",0.921
same,normalized growth,"S. cerevisiae deletion strains, locus YMR307W, strain GAS1, hits give low values",0.621
same,normalized growth,"S. cerevisiae deletion strains, locus YNL067W, strain RPL9B, hits give low values",0.907
same,normalized growth,"S. cerevisiae deletion strains, locus YNL071W, strain lat1, hits give low values",0.674 (active)
same,normalized growth,"S. cerevisiae deletion strains, locus YNL128W, strain TEP1, hits give low values",0.991
same,normalized growth,"S. cerevisiae deletion strains, locus YNL153C, strain GIM3, hits give low values",0.953
same,normalized growth,"S. cerevisiae deletion strains, locus YNL183C, strain NPR1, hits give low values",0.95
same,normalized growth,"S. cerevisiae deletion strains, locus YNL209W, strain ssb2, hits give low values",0.949
same,normalized growth,"S. cerevisiae deletion strains, locus YNL233W, strain BNI4, hits give low values",0.89
same,normalized growth,"S. cerevisiae deletion strains, locus YNL248C, strain rpa49, hits give low values",0.94
same,normalized growth,"S. cerevisiae deletion strains, locus YNL250W, strain rad50, hits give low values",0.95
same,normalized growth,"S. cerevisiae deletion strains, locus YNL271C, strain bni1, hits give low values",0.933
same,normalized growth,"S. cerevisiae deletion strains, locus YNL298W, strain CLA4, hits give low values",0.92
same,normalized growth,"S. cerevisiae deletion strains, locus YNL307C, strain MCK1, hits give low values",0.729 (active)
same,normalized growth,"S. cerevisiae deletion strains, locus YNL322C, strain KRE1 (second series), hits give low values",0.965
same,normalized growth,"S. cerevisiae deletion strains, locus YNL322C, strain KRE1, hits give low values",0.981
same,normalized growth,"S. cerevisiae deletion strains, locus YNR049C, strain mso1, hits give low values",0.977
same,normalized growth,"S. cerevisiae deletion strains, locus YNR052C, strain pop2, hits give low values",0.963
same,normalized growth,"S. cerevisiae deletion strains, locus YOL006C, strain TOP1, hits give low values",0.598
same,normalized growth,"S. cerevisiae deletion strains, locus YOL012C, strain htz1",1.13
same,normalized growth,"S. cerevisiae deletion strains, locus YOL147C, strain pex11, hits give low values",0.951
same,normalized growth,"S. cerevisiae deletion strains, locus YOR001W, strain rrp6, hits give low values",0.956
same,normalized growth,"S. cerevisiae deletion strains, locus YOR061W, strain CKA2, hits give low values",0.979
same,normalized growth,"S. cerevisiae deletion strains, locus YOR069W, strain VPS5, hits give low values",0.98
same,normalized growth,"S. cerevisiae deletion strains, locus YOR070C, strain gyp1, hits give low values",0.935
same,normalized growth,"S. cerevisiae deletion strains, locus YOR080W, strain dia2, hits give low values",0.996
same,normalized growth,"S. cerevisiae deletion strains, locus YOR083W, strain WHI5, hits give low values",0.909
same,normalized growth,"S. cerevisiae deletion strains, locus YOR106W, strain vam3, hits give low values",0.925
same,normalized growth,"S. cerevisiae deletion strains, locus YOR136W, strain idh2, hits give low values",0.964
same,normalized growth,"S. cerevisiae deletion strains, locus YOR144C, strain elg1, hits give low values",0.948
same,normalized growth,"S. cerevisiae deletion strains, locus YOR184W, strain ser1, hits give low values",0.753 (active)
same,normalized growth,"S. cerevisiae deletion strains, locus YOR231W, strain MKK1, hits give low values",0.982
same,normalized growth,"S. cerevisiae deletion strains, locus YOR265W, strain rbl2, hits give low values",0.961
same,normalized growth,"S. cerevisiae deletion strains, locus YOR270C, strain vph1, hits give low values",0.633 (active)
same,normalized growth,"S. cerevisiae deletion strains, locus YOR290C, strain snf2, hits give low values",0.929
same,normalized growth,"S. cerevisiae deletion strains, locus YOR316C, strain cot1, hits give low values",0.946
same,normalized growth,"S. cerevisiae deletion strains, locus YPL051W, strain arl3, hits give low values",0.896 (active)
same,normalized growth,"S. cerevisiae deletion strains, locus YPL055C, strain LGE1, hits give low values",0.827
same,normalized growth,"S. cerevisiae deletion strains, locus YPL078C, strain atp4, hits give low values",0.914
same,normalized growth,"S. cerevisiae deletion strains, locus YPL106C, strain sse1, hits give low values",0.92
same,normalized growth,"S. cerevisiae deletion strains, locus YPL240C, strain hsp82, hits give low values",0.946
same,normalized growth,"S. cerevisiae deletion strains, locus YPL241C, strain CIN2, hits give low values",0.969
same,normalized growth,"S. cerevisiae deletion strains, locus YPL256C, strain CLN2, hits give low values",0.914
same,normalized growth,"S. cerevisiae deletion strains, locus YPR119W, strain clb2, hits give low values",0.936
same,normalized growth,"S. cerevisiae deletion strains, locus YPR141C, strain kar3, hits give low values",0.946
same,normalized growth,"S. cerevisiae deletion strains, locus YPR163C, strain tif3, hits give low values",0.856 (active)
same,normalized growth,"S. cerevisiae deletion strains, locus YPR167C, strain met16, hits give low values",0.948
same,normalized growth,"S. cerevisiae deletion strains, strain wtn01, hits give low values",0.9
same,normalized growth,"S. cerevisiae strains, strain wild type, hits give low values",0.948
